According to the supplement of paper PMC11417369:
± gives the standard deviation of the averaged measurements. In all, about 25,000 sequences were measured (“ln(normalized median fluorescence intensity)”: median about 8.9, highest 2% from about 10 on). The entries come from a sample that favours the highest values as a whole.

These sequences were tested on PfAP2-LT AP2 domain (GST-tagged) (assay: gcPBM binding intensity (ln(normalized median fluorescence intensity)); higher = stronger DNA binding).
Summary of the method: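 Binding intensity values are the highest Masliner-normalised natural-log median intensity among replicate spots of either probe orientation. The binding step lasted 1 h in 1× PBS with 1% milk, 0.2 mg/ml BSA, 0.5% salmon testes DNA and 0.03% Triton X-100, using GST-tagged P. falciparum DNA-binding domains expressed in E. coli on an Agilent 4 × 180k array of primer-extended double-stranded 36-bp intergenic genomic probes plus negative controls. Alexa488 anti-GST antibody and a 488 nm scan detected bound protein.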

Sequence | gcPBM binding intensity (ln)
AAAAAAATATATAAATGTACATATTGTTTAATTAAT [XGTACX_site3794] | 8.7 ± 0.45
AATAAAGCAATAAATACACACATATATATATATATA [CACACA_site2934] | 9.955 ± 0.0071
CAAAAGAAGGTAAACACACACACACCCATACAAAAA [CACACA_site3765] | 10.1 ± 0.43
TCTTTTTGCATGTGTGTGCGCACAAAATACACAAAA [GTGCAC_site9718] | 9.39 ± 0.3
TATGTTTTTACGTGTGTGCACTTTGTAGAGATAAGT | 9.06 ± 0.38
TTTTTAGAAAAGGTTATAAAAAATTAATTGAAAAAA [GTGCAC_negctrl_site289] | 8.05 ± 0.47
TTAATATTATGTTAAAGTACTTTATATATATATAAT [XGTACX_site2646] | 8.57 ± 0.3
TAAAAATATAAAACATGTACATATATGCATATATTT [XGTACX_site8093] | 8.86 ± 0.48
TGAACACATACATACACACACACAAAAAAAAAAAAA [CACACA_site392] | 9.76 ± 0.4
AAAAAAAAGAATTATTGTACAAAAGAACAATAAATA [XGTACX_site1368] | 8.73 ± 0.57
ATGTAGATAAAACGTGTGCACATGTTTTTTGTTATT | 10.3 ± 0.2
GCACGAAACAATGTATATATATATATATATATATAT [GTGCAC_negctrl_site412] | 10.32 ± 0.078
TATACATACATACATACACACACACCGATATATACA [CACACA_site8184] | 9.89 ± 0.11
AAAAAAATAAAACACACACACAAAAAAATAAAAATA [CACACA_site465] | 9.56 ± 0.3
TATACATATATATACACACACACATATATATATATA [CACACA_site1299] | 9.9 ± 0.42
TCAAAGCACAGATACACACACATATATATATATATA [CACACA_site287] | 10.18 ± 0.014
TATATACATATATGTACACACATTACAGATGTACAT [CACACA_site966] | 9.21 ± 0.38
CAAAAGGATAGGCACACACACACACCGATATATATA [CACACA_site8685] | 10.1 ± 0.21
TTAATTAAGAAACACACACACATATATATATATATT [CACACA_site2290] | 9.79 ± 0.12
AGATAAAAAAAGTACACACACACATATATATATATA [CACACA_site3072] | 10.02 ± 0.014
AACATACATAAACACACACACACACCCACAGAGACA [CACACA_site4430] | 10.29 ± 0.035
TCTATACCTATTCTTACACACATATGTATTTATATA [CACACA_site4475] | 9.28 ± 0.46
GTATATATGTATGTATGTACGTATATAGTTATGTAT [XGTACX_site6769] | 8.98 ± 0.3
ACGATGTTCATCACTACACACACAAAGAAATATATA [CACACA_site8859] | 9.26 ± 0.37

Sequence | gcPBM binding intensity (ln)
CAAACCCACCAACACACACACACAAAAATGATTAAA [CACACA_site2432] | 9.88 ± 0.3
AATAATTGTTAAAGCTGTACAATACTTATATAAGAA [XGTACX_site5729] | 8.77 ± 0.45
AACCAGTTGATGTGTACACATATAGTAATAATTTTA [CACACA_site5564] | 9.16 ± 0.52
CATACACGCGGACACACACACACACGCATATATAAC [CACACA_site6427] | 10.1 ± 0.23
TATACGCATATATAAACACACAAAAAAAAAAAAAAA [CACACA_site2026] | 8.86 ± 0.48
AACACACACATATATATATATATATATATATATATA [GTGCAC_negctrl_site573] | 10.5 ± 0.13
TGTGTCAAGTTTAATAAACGCATATAATATATATGA [CACACA_negctrl_site607] | 8.59 ± 0.41
TAGACTCCCAGACACACACACACACCCATATAATAT [CACACA_site593] | 10.2 ± 0.35
CATATACATACACATACACACATACAGACATACACA [CACACA_site6919] | 9.63 ± 0.2
ATAAATCAAAGGCACACACACAAAAAAAAAAAAAAA [CACACA_site160] | 9.62 ± 0.49
AGCACACGCAGACACACACACACACGCACACGCACA [CACACA_site6306] | 10.3 ± 0.23
TACAGATAAAAGTACACACACACACCGATATATATA [CACACA_site4675] | 10.12 ± 0.099
GATACATAGAAACACACACACATACATATATACATA [CACACA_site3438] | 9.92 ± 0.26
TACCTATACAGACACACACACACACGCCCACAAAAA [CACACA_site6375] | 10.2 ± 0.37
TGGAGATTTTTAAAGACACACAGGTAAGAATAATAA [CACACA_site1582] | 8.77 ± 0.47
AATAAACATAAATACACACACAAAAAAAAAAACATA [CACACA_site4396] | 9.64 ± 0.33
TTTGAGATAAAAGACTGTACTTAGAATGTATAAAAA [XGTACX_site203] | 8.48 ± 0.6
TATAAATAAAAACACACACACATATATATATATATA [CACACA_site2319] | 9.88 ± 0.12
TATAAACACCCATATAAACACACATATAAACCAACA [CACACA_site8790] | 9.31 ± 0.28
AAAAAATACAGACACACACACACACGCATATAAATA [CACACA_site7644] | 10.1 ± 0.25
TACATATTTATATACACACACACACGGATATTTATA [CACACA_site7239] | 9.87 ± 0.45
ATACATCAAGGACACACACACACACCCACACCCACA [CACACA_site8013] | 10.4 ± 0.27
AATATAAGGATATATACACACATAAATACATACATA [CACACA_site7859] | 9.25 ± 0.45
TAAATTTATGGACACACACACATATATATATATATA [CACACA_site4620] | 9.955 ± 0.021

Sequence | gcPBM binding intensity (ln)
ATATATATTTAAAGATGTACATAATGAAATGGTTAT [XGTACX_site4706] | 9.01 ± 0.47
ATATTATAGTTATGAACATGCAAACATTACGAAATA [TGCATGCA_site54] | 8.76 ± 0.5
ATATAATAAATATGTTGTACTATAAAAAATAGCCAT [XGTACX_site4710] | 8.78 ± 0.33
AGCACAGACGGACACACACACACACCCACAGACACA [CACACA_site4358] | 10.1 ± 0.23
TATACATACCCACCCACACACAAAAAAAAAAAAAAA [CACACA_site4632] | 9.76 ± 0.3
TAAACAAATAAATAAACACACAATATATGTATATAT [CACACA_site3803] | 9.05 ± 0.38
ATAAAGATAATATATGCACACATATAAATATATAAA [CACACA_site9153] | 9.09 ± 0.43
TTATAATATTCATAAGGTACAGTTTATATATGTTAT [XGTACX_site8442] | 8.68 ± 0.4
AATATAATGTAATATACACACATATATTTCTCTTTT [CACACA_site5451] | 8.95 ± 0.45
TTCTTAATTTAAAATTGTACTTAAGTAATACTTATG [XGTACX_site3928] | 8.49 ± 0.57
TACACATACAGACATACACACATACCCATATACTCA [CACACA_site5037] | 9.6 ± 0.41
ATTTATATATTGCCCACACACATGTGATTATTTATA [CACACA_site1714] | 9.28 ± 0.46
ATACAGAAAAAAAACACACACACATAATATACATAC [CACACA_site1933] | 9.84 ± 0.16
TTATGATCATTTATATGTACACATAATTTTTGTGCT [XGTACX_site5568] | 9.03 ± 0.44
TGCAGTCTGGAGAAACGTACATAGTATCTGGTAGCT [XGTACX_site4937] | 8.94 ± 0.57
AGGAAAAAAAAAATGTGTACTTAAAAAAAAAAAATT [XGTACX_site1471] | 8.51 ± 0.65
AAAAAAAAAAAACACACACACATATATATATATATA [CACACA_site732] | 10.4 ± 0.19
AATAAATAAATACATCTCAGTATATAAACAAACAAA [CACACA_negctrl_site1604] | 8.89 ± 0.51
GAAATATTGAAACACACACACAAACATATATATATA [CACACA_site1911] | 10.1 ± 0.26
ATGGACATTTTATAAATCACAATGGATATTTTATAA [CACACA_negctrl_site1830] | 8.41 ± 0.42
TCTTTTTCTTGACGAGTGCAAAAATTGTGTTTGAAA | 8.48 ± 0.35
ACATAATAAAAAAAACGTACAAATAGGTTTTTCATA [XGTACX_site6645] | 8.85 ± 0.57
GGACACCTTCAAAACACACATACAAATAAATAGAAA [CACACA_site3305] | 8.97 ± 0.54
AAAAATAACATATAAACACACATATAGATTTATATA [CACACA_site7738] | 8.94 ± 0.37

Sequence | gcPBM binding intensity (ln)
TGAACATGTTAAAATAAACACACAGCTAAGGTTTTT [CACACA_site7934] | 8.94 ± 0.4
TAAATAAATTTATACACACACACACGGATATAAATA [CACACA_site6532] | 9.82 ± 0.071
CACAAGAAAATTCACACACACACATATATATATATA [CACACA_site3880] | 10.2 ± 0.14
ATAATTAAAATGCTCACACACATAAAAAAAAATTAA [CACACA_site2149] | 8.94 ± 0.46
TTCTTTTTAAATTACACACACATATATATATGTATA [CACACA_site3515] | 9.32 ± 0.41
CATAAAATATAAAACACACACACATATATATATATA [CACACA_site223] | 10.1 ± 0.28
TACAGATACGGACACACACACACACCCAGACAAAAA [CACACA_site4432] | 10.2 ± 0.46
CACGCGCACCAACACACACACACACCCATATATATA [CACACA_site2204] | 10.3 ± 0.4
TCAAATATATAGAATACACACATGGATATAAGAAAT [CACACA_site4065] | 9.2 ± 0.4
TTTTTATCTTTGCTGTGTACATAAATAAAAATAACT [XGTACX_site7625] | 8.47 ± 0.42
GTATATATATATATATATATATATATATATATATAT [CACACA_negctrl_site609] | 9.63 ± 0.042
CTTACCAAAAAACACACACACACAAAATATATAAAT [CACACA_site1870] | 10.1 ± 0.24
AAAAAAAAAAAAAAAACACACACATATATATATATA [CACACA_site8571] | 9.72 ± 0.29
TAATGGAATAAAAATTGTACATATTTTTTTTTTTTT [XGTACX_site7669] | 8.45 ± 0.36
TATATACGCATTTTTATACACACTTGTTTTATAAAA [CACACA_site727] | 8.79 ± 0.35
TTTGCCATAAAACACACACACATGTAAACCCCCTTT [CACACA_site1646] | 9.76 ± 0.2
TTAAAAAAAAAACACACACACATACACATATATATA [CACACA_site3299] | 9.91 ± 0.2
AGTATATAAAATACTGTATCGATGGGGGAGGGCGCA [CACACA_negctrl_site1612] | 10 ± 0.44
TGGTAATACCCATACACACACACATACACATATATA [CACACA_site8877] | 9.76 ± 0.32
TTTTTAATCATAATATGTACATATAAAAATGGTTTG [XGTACX_site3996] | 8.54 ± 0.41
TAAAAGTAAAGACATGCATGCATTGGTATCTTTTAC [TGCATGCA_site665] | 8.95 ± 0.35
TAAATACAGACATATACACACATATATATATATATA [CACACA_site4382] | 9.925 ± 0.0071
AAAAAAATATATATATATATATATATATATATATAT [TGCATGCA_negctrl_site7] | 9.605 ± 0.064
